SARS PLP yeast: qHTS of Yeast-based Assay for SARS-CoV PLP; S. cerevisiae expressing SARS-CoV PLpro, growth rescue; actives 0.19% (n = 330,000); Potency, µM (doses to about 32.9 µM), most hits filed as activators; AID 485353, 2010; calls by dose curve; note: nearly all actives have a fitted effect of over 55% in size
RE007 growth inh: qHTS Assay for Inhibitors of the HIV-1 protein Vpr | S. pombe RE007 Vpr strain, BacTiter-Glo ATP luminescence, 24 h | Potency, µM (doses to about 92.2 µM), hits mostly inhibitors | actives 0.21% (n = 360,000) | AID 651644, 2012; active = well fitted falling curve with a large enough effect; inconclusive = small, poorly fitted or top-dose-only effect; inactive = no such curve, though single readings can be large or run the other way; note: nearly all actives have a fitted effect of over 50% in size
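Fission yeast RE007 carrying one integrated HIV-1 vpr copy, seeded at OD 0.01 in PMG+AL medium with 23 nL pinned compound. Grown 24 h at 30 degrees; viability read by BacTiter-Glo luminescence after 5 min.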
Pf growth 96h: Primary qHTS for delayed death inhibitors of the malarial parasite plastid, 96 hour incubation; P. falciparum luciferase reporter growth, 96 h; Potency, µM (highest dose often 28.7 µM), usual class: inhibitors; actives 6.9% (n = 320,000)
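Two parasite generations (96 h, 37 C, 5% CO2) of compound exposure in infected erythrocytes (0.05% parasitemia, 2% hematocrit). Luciferase-reporter P. falciparum; decreased luminescence indicates inhibited growth, aimed at apicoplast-acting delayed death.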
Pf growth 48h: Primary qHTS for delayed death inhibitors of the malarial parasite plastid, 48 hour incubation. P. falciparum luciferase growth in erythrocytes, 48 h. Potency, µM (series often up to 28.7 µM), usual class: inhibitors. actives 5.9% (n = 310,000). AID 504832, 2011
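Compounds are pin-transferred into medium, infected erythrocytes (2% hematocrit, 0.1% parasitemia final) are added, and plates sit one parasite generation at 37 C in 5% CO2. Detection reagent is then added and luminescence measured.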
NS1 inh: qHTS Assay for Inhibitors of Influenza NS1 Protein Function; Potency, µM (titrated, usually from 46.1 µM); actives 0.4% (n = 270,000); calls by dose curve; note: actives are rising curves; nearly all actives have a fitted effect of over 50% in size
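Read-out: OD600 growth recovery of NS1-expressing budding yeast. Cells grown overnight at 30C in -URA glucose medium, washed, resuspended and diluted 1:100 in 2% galactose assay medium, pH 6.0. Same strain lacking NS1 served as positive control.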
Numbers stand for hits; i = inactive; ? = inconclusive; nt = no result shown; [ ] = dose if it differs, or a comment. Hits are enriched below; roughly 9.5% of the tested compounds scored in any of these assays. Unless noted, calls come from the whole dose curve; as a rule, active = well fitted inhibition curve with a large enough effect; inconclusive = small, poorly fitted or top-dose-only effect, or another doubt; inactive = no such curve, though single readings can be large or run the other way.

SMILES	SARS PLP yeast	RE007 growth inh	Pf growth 96h	Pf growth 48h	NS1 inh
C/C(CCC(C)C)=N\Nc1cc(C)c2ccccc2n1	i	i	17µM	?	nt
Nc1ncc(Br)cc1S(=O)(=O)NCCC(=O)NCCc1ccccc1	i	i	i	i	i
COc1ccc(-c2nc(NC(=O)C3CC(=O)N(Cc4ccco4)C3)sc2C)cc1 (stereo unspecified)	i	i	?	12µM	nt
Cc1cccc(C(C)C)c1NC(=O)c1ccc(COc2ccc3c(C)cc(=O)oc3c2)cc1	i	i	9.3µM	?	i
Cc1ccc(/C=C/C(=O)c2cc(Br)ccc2OC(=O)c2ccco2)cc1	i	i	?	13.1µM	i
CC(C)CNC(=O)C1(C)CCCN1C(=O)c1cccnc1Oc1ccccc1 (stereo unspecified)	nt	i	nt	nt	nt
CCCNCC(O)Cn1c2ccccc2n2c(=O)cc(C)c(C#N)c12 (stereo unspecified)	i	i	11.7µM	3.7µM	?
CC(C)c1nc(SCC(=O)NCC2CCCO2)c2c(=O)n(C)c(=O)n(C)c2n1 (stereo unspecified)	?	i	?	?	i
O=C(Nc1ccccc1N1CCCCC1)C1CCN(S(=O)(=O)c2ccccc2C(F)(F)F)CC1	nt	i	?	9.3µM	nt
CCCNC(=O)c1cn(CC)c2cc(N3CCN(C(=O)c4ccco4)CC3)c(F)cc2c1=O	i	i	3.3µM	?	i
COc1cccc(CCN2CCC(CNS(=O)(=O)c3cc(-c4cc(C)no4)ccc3OC)CC2)c1	i	i	10.4µM	4.15µM	i
NCCN1C(=O)c2ccccc2[C@@]1(O)c1ccc(Cl)cc1	nt	nt	nt	nt	i
COC(=O)[C@@]1(Cc2ccc(OC)cc2)[C@H]2c3cc(C(=O)N4CCCC4)n(CCSCCO)c3C[C@H]2CN1C(=O)c1ccccc1	i	i	1.7µM	1µM	i
Cc1cc(Cl)c2oc(C(=O)N(C)Cc3ccon3)c(C)c2c1	i	i	i	i	i
CCOC(=O)C1CCN(C(=O)c2cc3c(-c4ccc(OC)c(OC)c4)nn(C)c3s2)CC1	i	i	?	nt	i
CCN(CC)CCCN(C(=O)c1cccs1)c1nc(-c2ccc(OC)cc2)cs1	i	i	i	13µM	i
COc1ccc(CN(C(=O)/C=C/C(=O)c2ccc(OC)cc2O)C(C(=O)NC2CCCCC2)c2ccncc2)cc1 (stereo unspecified)	i	i	i	12µM	i
CCCN(CC(=O)Nc1ccccc1OC)C(=O)c1ccc(COc2ccccc2)o1	i	i	?	15µM	nt
CCCCCCCCCCCCCCCC(=O)OC(CC(=O)O)C[N+](C)(C)C (stereo unspecified)	nt	?	i	i	?
Cc1cc(N2CCOCC2)nc2ccc(NC(=O)CCC(=O)N3CCCCC3)cc12	i	i	i	i	i
COc1ccc(OC)c(C2=NOC(C(=O)Nc3cccc(C(C)=O)c3)C2)c1 (stereo unspecified)	i	i	9.3µM	i	i
O=C(c1cccs1)c1cn(Cc2ccccc2Cl)c2ccccc12	i	i	?	nt	i
CCc1nc2ccccc2n1CC(=O)Nc1cc(C)on1	i	i	4.65µM	i	nt
CCCn1c(-c2cccc([N+](=O)[O-])c2)nc2c1c(=O)[nH]c(=O)n2Cc1ccccc1	i	i	5.2µM	?	i
Cc1nc(C(C)N(C)Cc2c(C(=O)N3CCCCC3)nc3c(C)cccn23)c(C)s1 (stereo unspecified)	i	i	10µM	?	i
SMILES	SARS PLP yeast	RE007 growth inh	Pf growth 96h	Pf growth 48h	NS1 inh
COc1ccc(OC)c(C2=Nn3c(nnc3-c3cccc(OC(C)C)c3)SC2)c1	i	i	?	8.3µM	i
CCN=C1NN=C(c2cc(C)n(CCc3ccccc3)c2C)CS1	i	i	?	?	nt
O=C(NCC(c1ccco1)N1CCCCC1)c1ccc(COc2ccccc2)cc1 (stereo unspecified)	i	i	2.9µM	?	nt
C=CCN(CC=C)c1nc2ccccc2nc1C(C#N)C(=O)OC(C)C (stereo unspecified)	i	i	?	10µM	i
Cc1ccc(C)c(N2CC(C(=O)Nc3cc(C)on3)CC2=O)c1 (stereo unspecified)	i	i	i	i	i
CCOc1ccc2nc(NC(=O)CSc3nc4ccccc4c(=O)n3Cc3ccco3)sc2c1	i	i	1.31µM	?	i
Cc1ccc(C(=O)Nc2ccccc2C(=O)NC(C(=O)O)C(C)C)cc1 (stereo unspecified)	i	i	?	12µM	i
CCc1nnc2c(NCCc3ccccc3)nc3ccccc3n12	i	i	i	i	i
CCOC(=O)CN(c1ccccn1)S(=O)(=O)c1ccccc1	i	i	i	i	i
COc1ccc(NC(=O)CN(C)C(=O)CNC(=O)Cc2cccc3ccccc23)cc1	?	i	i	i	i
Cc1ccccc1Nc1nc(N)nc(CSc2nnc(-c3ccccc3)n2C)n1	i	i	13µM	?	i
Oc1ccc(-n2nnnc2SCc2ccccc2Br)cc1	i	i	13.1µM	?	i
CCn1c(SCCOc2ccc(Cl)cc2)nnc1-c1cccs1	i	i	9.3µM	?	i
CS(=O)(=O)N(CC(=O)NCCSC1CCCCC1)c1ccc2c(c1)OCO2	i	i	i	5.22µM	i
CC(C)c1nc2oc3c(NCCO)ncnc3c2c2c1COC(C)(C)C2	i	i	?	i	i
O=C(NNC(=O)c1ccccc1OCc1ccccc1)c1ccccc1O	?	i	?	?	i
CC/C(=N\NC(=O)c1c[nH]c2ccccc12)c1cccs1	i	i	13µM	?	?
CCc1ccc(-c2nnn(CCC#N)n2)cc1	i	i	i	i	nt
CCOc1ccc2nc(C)cc(Nc3ccc(N4CCOCC4)cc3)c2c1	?	nt	2.62µM	2.08µM	i
COC(=O)c1ccc(/C=N/Nc2nc3ccccc3[nH]2)cc1	i	i	?	?	i
Cc1cc(C)c(NC(=S)N(Cc2cccnc2)Cc2ccco2)c(C)c1	i	i	i	i	i
COCCNC(=O)C(c1ccc(F)cc1)N(C(=O)CCC(=O)Nc1nccs1)c1ccc(C)cc1 (stereo unspecified)	i	i	i	?	i
O=S(=O)(c1ccccc1)[C@@]1(c2ccc(Br)cc2)C[C@@H]2ON=C(c3cccc(Br)c3)[C@@H]2C1	i	i	?	9.3µM	nt
Cc1nonc1N1CCN(Cc2cn[nH]c2-c2ccc(F)cc2F)CC1	i	i	?	i	i
Cn1c(-c2ccccc2)cccc1=O	i	i	i	i	i
COc1ccc(C)cc1S(=O)(=O)N(CC(=O)Nc1cccc([N+](=O)[O-])c1)c1ccccc1	i	i	12µM	?	i
Cc1ccc(-n2[nH]c(C)c(C=Nc3ccc4[nH]c(=O)[nH]c4c3)c2=O)cc1	i	i	i	i	i
Cc1ccccc1C(=NCCCN(C)C)c1ccccc1C	i	i	i	i	i
